rRNA inh HTS: inhibits bacterial ribosomal RNA function over humanized ribosomes. GFP signal change (wild-type ribosome), % (test concentration not listed). actives 1.6% (n = 350,000). E. coli WT GFP vs humanized-ribosome RFP mutants, fluorescence, 24 h; hits give low values; DMSO median 0, no signal -100. AID 720706;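 active means significant combined selectivity score with lowered wild-type GFP, culture density cut under 30%, mutant RFP and density less affected; inactive means any of these conditions unmet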
ADAM17 inh: inhibitors of human ADAM17; P78536; recombinant ADAM17, EDANS/DABCYL FRET peptide cleavage; inhibition, % at 6.95 µM; actives 0.83% (n = 370,000); AID 720648;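 active means inhibition above the mean of compounds lying between control limits plus 3 SD, set per campaign, cut at about 8.5% in these data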
proKLK7 act: activators of human kallikrein-7 zymogen; purified proKLK7, EDANS-DABCYL substrate fluorescence; 100% is mature enzyme control, 0% vehicle; actives 0.9% (n = 370,000); activation, % at 7 µM; AID 652039;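 active means activation above the mean of all tested compounds plus 3 SD, computed per campaign excluding outliers beyond control limits, cut at about 13% in these data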
Target sequence (P49862 whole entry, looked up): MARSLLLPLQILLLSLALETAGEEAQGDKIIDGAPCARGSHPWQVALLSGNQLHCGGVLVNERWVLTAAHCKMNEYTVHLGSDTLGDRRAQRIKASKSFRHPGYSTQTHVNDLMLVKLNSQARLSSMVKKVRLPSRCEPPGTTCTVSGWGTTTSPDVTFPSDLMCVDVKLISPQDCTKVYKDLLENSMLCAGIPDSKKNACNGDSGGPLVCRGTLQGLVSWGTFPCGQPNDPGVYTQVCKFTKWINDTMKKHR
FGF22 binding: shifts melting point of recombinant human FGF22; recombinant FGF22 thermal shift, SYPRO orange fluorescence; percent of sucrose octasulfate shift, DMSO zero; activity (Tm shift, normalised), % at 9.99 µM; actives 1.5% (n = 340,000); AID 651658;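 active means mean Tm shift, scaled 0 neutral to 100 positive control, at about 1.3% or above, every replicate too, limit read from the data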
Target sequence (Q9HCT0 whole entry, looked up): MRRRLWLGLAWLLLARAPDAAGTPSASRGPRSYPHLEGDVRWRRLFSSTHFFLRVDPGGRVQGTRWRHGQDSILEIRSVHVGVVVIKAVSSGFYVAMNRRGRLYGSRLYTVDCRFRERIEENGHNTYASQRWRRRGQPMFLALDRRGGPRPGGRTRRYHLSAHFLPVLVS
ADAM10 inh: inhibits human ADAM10; inhibition, % at 7 µM; recombinant ADAM10, EDANS/DABCYL FRET peptide cleavage, 3 h; O14672; actives 0.62% (n = 370,000);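 active means inhibition above a per-campaign cutoff equal to the mean of compounds falling between control-based bounds plus 3 SD, cut at about 20% in these data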
A number is an active result; - = inactive; . = not tested or not shown. Hits are enriched below; roughly 3.8% of the tested compounds scored in any of these assays.

SMILES | rRNA inh HTS | ADAM17 inh | proKLK7 act | FGF22 binding | ADAM10 inh
C[C@@H]1CN([C@@H](C)CO)C(=O)c2cc(NC(=O)C3CCCCC3)ccc2O[C@H]1CN(C)C(=O)NC1CCCCC1 | - | . | . | - | .
Cc1ccc(C)c(S(=O)(=O)Nc2ccc(S(=O)(=O)Nc3ncccn3)cc2)c1 | - | - | - | - | -
O=C(CSc1nnnn1C1CCCCC1)Nc1ccc(F)cc1 | - | - | - | 43 | -
COc1ccc(-c2cc(-c3ccccc3)no2)cc1 | - | - | - | - | -
O=[N+]([O-])c1ccc(-c2ccn[nH]2)o1 | - | - | - | - | -
CCS(=O)(=O)N1CCN(c2ccccc2)CC1 | - | - | - | - | -
COC(=O)C[C@@H]1CC[C@@H](NC(=O)c2ccccc2)[C@@H](CO)O1 | - | . | . | - | .
C[C@@H]1CN([C@@H](C)CO)C(=O)Cc2cc(NC(=O)CCN3CCOCC3)ccc2O[C@H]1CN(C)CC1CC1 | - | . | . | - | .
Cc1cc(-c2ccccc2)nc(SC(C(=O)O)c2ccccc2)n1 (stereo unspecified) | - | - | - | 43.3 | -
c1ccc(-c2cc(-c3cc(-c4ccccc4)on3)no2)cc1 | - | - | - | 43 | -
O=C(O)CSc1nnnn1C1CCCCC1 | - | - | - | 43 | -
CCN(CC)CCn1c(SCC(=O)Nc2cccc(OC)c2)nc2c(sc3ccccc32)c1=O | -20.6 | - | - | - | -
CCOP(=O)(O)c1cccc(OCCOCCOc2cccc(P(=O)(O)OCC)c2)c1 | - | - | - | 44 | -
COC(=O)c1ccc(COC(=O)[C@@H]2CC(O)CN2S(=O)(=O)c2ccccc2[N+](=O)[O-])cc1 (stereo partly specified) | -17 | - | - | - | -
CN(C)S(=O)(=O)c1cccc(C(=O)Nc2ccccc2)c1 | - | - | - | 43.2 | -
Cc1ccc(S(=O)(=O)NCC[C@H]2CC[C@H](NC(=O)C3CCOCC3)[C@H](CO)O2)cc1 | - | . | . | - | .
Cc1ccc(C(=O)NCc2ccco2)cc1S(=O)(=O)N1CCCCC1 | - | - | - | - | -
COc1cc(OC)cc(C(=O)/C=C2\Sc3ccccc3N2C)c1 | - | - | - | - | -
CCCCC(=O)Nc1nnc(CCOC)s1 | - | - | - | 42.9 | -
C[C@H](CO)N1C[C@H](C)[C@H](CN(C)Cc2ccc3c(c2)OCO3)OCCCC[C@H](C)Oc2ccc(NS(C)(=O)=O)cc2C1=O | - | . | . | - | .
CO[C@@H]1CN(C)C(=O)c2ccc(NC(=O)c3ccccc3F)cc2OC[C@H](C)NC[C@@H]1C | - | . | . | - | .
C[C@H](CO)N1C[C@H](C)[C@@H](CN(C)C(=O)Nc2ccc3c(c2)OCO3)Oc2c(NC(=O)Cc3cn(C)c4ccccc34)cccc2C1=O | - | . | . | . | .
O=C(NCCc1cccs1)c1ccc(CS(=O)Cc2cccc(Cl)c2)o1 (stereo unspecified) | . | - | - | 43.1 | -
O=C(/C=C/c1ccc(Br)o1)Nc1nccs1 | - | - | - | 44.0 | -
O=C(NCCc1c[nH]c2ccccc12)C(=O)NCC1OCCN1S(=O)(=O)c1cc(F)ccc1F (stereo unspecified) | - | - | - | - | -
SMILES | rRNA inh HTS | ADAM17 inh | proKLK7 act | FGF22 binding | ADAM10 inh
O=C(Cc1ccc2c(c1)OCCO2)c1c(O)cc(O)cc1O | - | - | - | - | -
CS(=O)(=O)c1ccc(Cl)c(NC(=O)CSc2nnc3n2CCCCC3)c1 | - | - | - | 43.8 | -
Cc1cccc(NC(=O)c2n[nH]c([N+](=O)[O-])c2Br)c1C | -29.0 | - | - | - | -
O=C(O)C1Nc2c(Cl)cc(Cl)c(Cl)c2C2C=CCC12 (stereo unspecified) | - | - | - | - | -
NNC(=O)c1ccc2nc(-c3ccc(Br)cc3)cn2c1 | -28 | - | - | - | -
CO[C@H]1CN(C)C(=O)c2ccc(NC(=O)c3ccccc3)cc2OC[C@@H](C)N(C(C)=O)C[C@@H]1C | - | . | . | - | .
CO[C@@H](CN(C)C(=O)c1ccccc1F)[C@@H](C)CN([C@@H](C)CO)S(=O)(=O)c1ccc(Cl)cc1 | - | . | . | - | .
CCC(=O)N[C@@H]1C=C[C@@H](CC(=O)NCC2CC2)O[C@H]1CO | - | . | . | . | .
CC/C(O)=C1\C(=O)CCCC1=NCCc1c(C)[nH]c2ccc(C)cc12 | - | - | - | - | -
O=C(O)C1Cc2ccccc2CN1C(=O)COc1ccc(Cl)cc1 (stereo unspecified) | - | - | - | 43.3 | -
O=C(O)c1ccccc1NC(=O)c1cc(-c2ccccc2)nc2ccccc12 | - | - | - | 3.9 | -
Cc1ccc(-c2c[n+](CC(=O)Nc3nc(-c4ccccc4)cs3)c3n2CCC3)cc1 | -47 | - | - | - | -
C=CCNCC(=O)N1N=C(c2ccc3ccccc3c2)CC1c1ccc(OC)cc1 (stereo unspecified) | - | - | - | 43.0 | -
Cc1cc(/C=C(\C#N)C(=O)NCCc2c[nH]c3ccccc23)c(C)n1C | -38 | - | - | - | -
O=C(Cn1nc(-c2ccccc2)ccc1=O)Nc1ccc(NC(=O)c2ccccn2)cc1 | - | - | - | 43.8 | -
O=C1NCCOCc2cn(nn2)CC[C@H]1Cc1ccc(F)cc1 | - | . | . | . | .
COc1ccc(-c2c[n+]3c(n2-c2ccc(C)cc2)CCCCC3)cc1 | - | - | - | - | -
O=C(CNC(=O)c1ccco1)N/N=C/c1ccc(O)c([N+](=O)[O-])c1 | - | - | - | - | -
CN1CCN(C(=O)C[C@H]2CC[C@@H]3[C@@H](COc4ccc(NC(=O)C5CCC5)cc4C(=O)N3C)O2)CC1 | - | . | . | . | .
Cc1ccc(NC(=O)CNCc2ccccc2)c(Br)c1 | -27.6 | - | - | - | -
O=C(Nc1ccc(NC(=O)c2cccs2)cn1)c1ccccc1 | . | - | - | 43.2 | -
Cc1ccc[n+](CC(=O)c2ccc(NC(=O)c3ccccc3)cc2)c1 | - | - | - | 44 | -
Nc1nc(SCc2ccc(Br)cc2)c2ncn(C3OC(CO)C(O)C3O)c2n1 (stereo unspecified) | - | - | - | 44.1 | -
O=C(Nc1ccc(F)cc1)N[C@@H]1C=C[C@H](CC(=O)N2CCCCC2)O[C@@H]1CO | - | . | . | - | .
CC(=O)Nc1cccc(NC(=S)Nc2ccc(F)cc2F)c1 | - | - | - | 43.3 | -
SMILES | rRNA inh HTS | ADAM17 inh | proKLK7 act | FGF22 binding | ADAM10 inh
CC1=CC(C)(C)N2C(=O)C(=O)c3cc(OC(=O)c4ccco4)cc1c32 | -23.4 | - | - | - | -
COCC(=O)N(C)C[C@H]1Oc2cc(C#CC3CCCC3)ccc2S(=O)(=O)N([C@@H](C)CO)C[C@@H]1C | - | . | . | . | .
COc1ccccc1C#CC1=CC(=O)CC(C)(C)C1 | -22.6 | - | - | - | -
O=C(COc1ccc2c(c1)oc(=O)c1ccccc12)N[C@@H](Cc1ccccc1)C(=O)O | . | - | - | - | -
CCN1C(=O)c2cccc3c(S(=O)(=O)Nc4ccccn4)ccc1c23 | . | - | 19.2 | . | -
COc1ccc(-c2c[n+](CC(=O)c3ccccc3)c3n2CCCCC3)cc1 | -49 | - | - | - | -
